# Calls of active or inactive are those of the source. A call without a number means that no potency is given here. Unless noted, calls come from the whole dose curve; as a rule, active = well fitted curve in the direction sought with a large enough effect in the repeat runs; inconclusive = weak or mixed curves; inactive = no such curve, though single readings can be large; an effect the other way counts as inactive or inconclusive.
# Experiments:
# [1] = qHTS assay to identify small molecule antagonists of the thyroid receptor (TR) signaling pathway - cell viability counter screen (AID 743064); note: nearly all actives have a fitted effect of over 50% in size; note: potency is the fitted concentration of half-maximal effect
# How it was run: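 In rat pituitary GH3.TRE-Luc reporter cells co-exposed to compound and 1 nM T3 for 23.5 h, cytotoxicity was assessed with CellTiter-Fluor in the same wells, read by fluorescence.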
# [2] = qHTS assay to identify small molecule antagonists of the thyroid receptor (TR) signaling pathway (AID 743065); note: nearly all actives have a fitted effect of over 55% in size; note: potency is the fitted concentration of half-maximal effect
# How it was run: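 Antagonism measured as loss of luciferase signal in GH3 cells stably carrying a TRE-luciferase reporter, co-treated with compound and T3 (1 nM final) for 23.5 h at 37 C. Viability was read in the same well by CellTiter-Fluor.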
# [3] = tested on: thyroid hormone receptor (rat, GH3 cells); test: qHTS assay to identify small molecule agonists of the thyroid receptor (TR) signaling pathway (AID 743066; calls by dose curve)
# [4] = qHTS assay to identify small molecule antagonists of the estrogen receptor alpha (ER-alpha) signaling pathway - cell viability counter screen (AID 743074; calls by dose curve;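 note: HEK293 cells carrying ER-alpha-UAS-bla reporter stimulated with 17beta-estradiol; nearly all actives have a fitted effect of over 45% in size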)
# [5] = target: Estrogen receptor (Homo sapiens) (UniProt P03372); test: qHTS assay to identify small molecule agonists of the estrogen receptor alpha (ER-alpha) signaling pathway (AID 743075; calls by dose curve;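 note: HEK293 GripTite cells with ER-alpha and UAS-driven beta-lactamase reporter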; note: potency is the fitted concentration of half-maximal effect)
# [6] = target: Estrogen receptor (Homo sapiens) (UniProt P03372); test: qHTS assay to identify small molecule agonists of the estrogen receptor alpha (ER-alpha) signaling pathway using the BG1 cell line (AID 743079); details: BG1Luc4E2 cells, ERE-luciferase agonist, 22 h; activation: at 70.3 µM (top of the series); note: nearly all actives have a fitted effect of over 20% in size
# [7] = qHTS assay to identify small molecule antagonists of the estrogen receptor alpha (ER-alpha) signaling pathway using the BG1 cell line (AID 743080; calls by dose curve;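 note: BG1 cells stimulated with 17beta-estradiol alongside compound; nearly all actives have a fitted effect of over 25% in size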; note: potency is the fitted concentration of half-maximal effect)
# How it was run: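 Luminescence from a 4×ERE-luciferase reporter in BG1-Luc-4E2 cells served as read-out. Cells, pre-cultured 5 days in stripped-serum phenol-red-free medium, were exposed to compound with 17beta-estradiol co-stimulation for 21.5 h at 37 C.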
# [8] = qHTS assay to identify small molecule antagonists of the estrogen receptor alpha (ER-alpha) signaling pathway using the BG1 cell line - cell viability counter screen (AID 743081);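 note: compound given together with 17beta-estradiol as the ER stimulus; nearly all actives have a fitted effect of over 45% in size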; note: potency is the fitted concentration of half-maximal effect
# [9] = target: Aromatase (Homo sapiens) (UniProt P11511); test: qHTS assay to identify aromatase inhibitors (AID 743083); note: nearly all actives have a fitted effect of over 55% in size; note: potency is the fitted concentration of half-maximal effect
# [10] = qHTS assay to identify aromatase inhibitors - cell viability counter screen (AID 743084);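 note: cells stimulated with testosterone during compound exposure; nearly all actives have a fitted effect of over 55% in size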; note: potency is the fitted concentration of half-maximal effect
# [11] = target: Aryl hydrocarbon receptor (Homo sapiens) (UniProt P35869); test: qHTS assay to identify small molecule that activate the aryl hydrocarbon receptor (AhR) signaling pathway (AID 743085); note: nearly all actives have a fitted effect of over 15% in size; note: potency is the fitted concentration of half-maximal effect;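 for activation: HG2L7.5c1 human HepG2 liver cells with stably integrated DRE-driven firefly reporter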
# How it was run: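 AhR agonist activity is inferred from enhanced light output of a DRE-controlled firefly luciferase reporter in HepG2 cells, measured with ONE-Glo following 24 h treatment at 37C.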
# [12] = qHTS assay to identify small molecule that activate the aryl hydrocarbon receptor (AhR) signaling pathway - cell viability counter screen (AID 743086); note: nearly all actives have a fitted effect of over 45% in size; note: potency is the fitted concentration of half-maximal effect
# How it was run: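 Cytotoxicity counter screen: CellTiter-Fluor signal (30 min, 37 C) in 4000 HepG2 cells/well carrying the DRE-luciferase reporter, following 24 h compound exposure at 37 C.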
# [13] = target: Peroxisome proliferator-activated receptor gamma (Homo sapiens) (UniProt P37231); test: qHTS assay to identify small molecule agonists of the peroxisome proliferator-activated receptor gamma (PPARg) signaling pathway (AID 743094; active = well fitted activation curve with a large enough effect in the signal ratio in the repeat runs, not every such curve was filed as active; inconclusive = weak or mixed curves, or effect the other way; inactive = no such curve, though single readings can be large or run the other way; the % refers to the signal ratio)
# How it was run: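 Agonist activity was taken from a beta-lactamase reporter (FRET substrate, 1 h at room temperature) in HEK293H cells carrying a PPARg UAS-bla construct. Compounds in DMSO were incubated 17 h at 37C after a 5 h cell pre-incubation.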
# [14] = qHTS assay to identify small molecule antagonists of the peroxisome proliferator-activated receptor gamma (PPARg) signaling pathway - cell viability counter screen (AID 743194); note: nearly all actives have a fitted effect of over 55% in size; note: potency is the fitted concentration of half-maximal effect
# How it was run: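 Viability was measured as CellTiter-Glo luminescence in GeneBLAzer PPARg UAS-bla HEK293H cells. These cells had been exposed 17 h at 37 C to compounds together with rosiglitazone at 50 nM final, with the beta-lactamase readout taken in the same wells.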
# [15] = qHTS assay for small molecule agonists of the antioxidant response element (ARE) signaling pathway - cell viability counter screen (AID 743203; calls by dose curve; note: nearly all actives have a fitted effect of over 55% in size; note: potency is the fitted concentration of half-maximal effect)
# How it was run: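 Viability counter screen: CellTiter-Glo luminescence, read after 30 min at room temperature, in ARE-bla HepG2 wells. Compound exposure lasted 16 h at 37C/5% CO2, following a 5 h pre-incubation of the cells after plating.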
# [16] = qHTS assay for small molecule activators of the heat shock response signaling pathway - cell viability counter screen (AID 743209); note: nearly all actives have a fitted effect of over 50% in size
# How it was run: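 Cytotoxicity counter screen run in the same wells as the heat-shock bla reporter assay: HeLa HSE-bla cells, 5 h compound exposure at 37 C, viability read by CellTiter-Glo luminescence.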
# [17] = qHTS assay for small molecule activators of the heat shock response signaling pathway (AID 743210; active = well fitted activation curve with a large enough effect in the signal ratio in the repeat runs, with a control signal flat, not every such curve was filed as active; inconclusive = weak or mixed curves; the % refers to the signal ratio)
# How it was run: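 Compound exposure lasted 5 h at 37 C in HeLa cells carrying a heat-shock-element-driven beta-lactamase reporter. Read-out: fluorescence intensity after 2.5 h room-temperature loading with LiveBLAzer B/G FRET substrate.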
# [18] = target: Peroxisome proliferator-activated receptor gamma (Homo sapiens) (UniProt P37231); test: qHTS assay to identify small molecule antagonists of the peroxisome proliferator-activated receptor gamma (PPARg) signaling pathway (AID 743191; calls by dose curve; note: nearly all actives have a fitted effect of over 30% in size)
# How it was run: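 Beta-lactamase reporter under UAS control in HEK293H PPARg-bla cells; compound treatment 17 h at 37C. Read-out: fluorescence intensity after 1 h room-temperature incubation with LiveBLAzer B/G FRET substrate.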
# [19] = target: Estrogen receptor (Homo sapiens) (UniProt P03372); test: qHTS assay to identify small molecule antagonists of the estrogen receptor alpha (ER-alpha) signaling pathway (AID 743069; active = well fitted curve in the direction sought with a large enough effect in the signal ratio in the repeat runs, not every such curve was filed as active; inconclusive = weak or mixed curves, or effect the other way; inactive = no such curve, though single readings can be large or run the other way; the % refers to the signal ratio; note: potency is the fitted concentration of half-maximal effect)
# How it was run: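 Antagonist mode: compounds in DMSO were co-added with 17beta-estradiol to ER-alpha-bla HEK293 cells (2% charcoal-stripped serum) and left 18 h at 37C. Reporter inhibition was measured as FRET fluorescence after 2 h LiveBLAzer substrate at room temperature.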
# [20] = qHTS assay for small molecule agonists of the antioxidant response element (ARE) signaling pathway (AID 743202; active = well fitted activation curve with a large enough effect in the signal ratio in the repeat runs, not every such curve was filed as active; inconclusive = weak or mixed curves, or effect the other way; inactive = no such curve, though single readings can be large or run the other way; the % refers to the signal ratio; note: potency is the fitted concentration of half-maximal effect)
# How it was run: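 After 16 hours of compound treatment at 37 C, HepG2 cells with a stably integrated ARE-driven beta-lactamase reporter were loaded 2 hours at room temperature with LiveBLAzer B/G FRET substrate and fluorescence intensity measured.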
# Aromatase (Homo sapiens), sequence (P11511 whole entry, looked up): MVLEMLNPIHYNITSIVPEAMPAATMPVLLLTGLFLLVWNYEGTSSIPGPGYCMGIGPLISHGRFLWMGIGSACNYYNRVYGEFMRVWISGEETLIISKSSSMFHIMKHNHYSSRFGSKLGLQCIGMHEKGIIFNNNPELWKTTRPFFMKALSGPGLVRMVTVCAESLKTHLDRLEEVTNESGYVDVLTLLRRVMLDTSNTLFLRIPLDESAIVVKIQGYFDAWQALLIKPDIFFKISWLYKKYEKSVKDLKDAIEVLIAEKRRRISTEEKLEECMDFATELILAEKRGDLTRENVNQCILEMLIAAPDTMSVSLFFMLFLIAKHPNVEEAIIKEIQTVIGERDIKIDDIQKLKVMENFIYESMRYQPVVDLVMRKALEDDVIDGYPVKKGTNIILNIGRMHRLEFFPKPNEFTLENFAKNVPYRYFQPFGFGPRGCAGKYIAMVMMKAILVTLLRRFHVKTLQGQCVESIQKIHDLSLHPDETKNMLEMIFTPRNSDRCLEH
# Peroxisome proliferator-activated receptor gamma (Homo sapiens), sequence (P37231 whole entry, looked up): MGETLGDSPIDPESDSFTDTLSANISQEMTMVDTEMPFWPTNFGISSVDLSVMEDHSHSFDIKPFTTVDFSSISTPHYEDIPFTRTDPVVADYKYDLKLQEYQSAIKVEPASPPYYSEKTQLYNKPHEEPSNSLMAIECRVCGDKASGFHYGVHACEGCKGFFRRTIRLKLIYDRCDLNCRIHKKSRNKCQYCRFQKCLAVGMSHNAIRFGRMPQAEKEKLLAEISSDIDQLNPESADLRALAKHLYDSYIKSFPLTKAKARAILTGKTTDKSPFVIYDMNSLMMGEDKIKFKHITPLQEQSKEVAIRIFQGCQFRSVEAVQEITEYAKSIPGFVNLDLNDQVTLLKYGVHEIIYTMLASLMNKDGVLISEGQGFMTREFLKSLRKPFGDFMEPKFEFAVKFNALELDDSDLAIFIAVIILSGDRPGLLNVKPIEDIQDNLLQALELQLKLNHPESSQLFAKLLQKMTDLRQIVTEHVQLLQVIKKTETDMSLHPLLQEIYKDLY
# Aryl hydrocarbon receptor (Homo sapiens), sequence (P35869 whole entry, looked up): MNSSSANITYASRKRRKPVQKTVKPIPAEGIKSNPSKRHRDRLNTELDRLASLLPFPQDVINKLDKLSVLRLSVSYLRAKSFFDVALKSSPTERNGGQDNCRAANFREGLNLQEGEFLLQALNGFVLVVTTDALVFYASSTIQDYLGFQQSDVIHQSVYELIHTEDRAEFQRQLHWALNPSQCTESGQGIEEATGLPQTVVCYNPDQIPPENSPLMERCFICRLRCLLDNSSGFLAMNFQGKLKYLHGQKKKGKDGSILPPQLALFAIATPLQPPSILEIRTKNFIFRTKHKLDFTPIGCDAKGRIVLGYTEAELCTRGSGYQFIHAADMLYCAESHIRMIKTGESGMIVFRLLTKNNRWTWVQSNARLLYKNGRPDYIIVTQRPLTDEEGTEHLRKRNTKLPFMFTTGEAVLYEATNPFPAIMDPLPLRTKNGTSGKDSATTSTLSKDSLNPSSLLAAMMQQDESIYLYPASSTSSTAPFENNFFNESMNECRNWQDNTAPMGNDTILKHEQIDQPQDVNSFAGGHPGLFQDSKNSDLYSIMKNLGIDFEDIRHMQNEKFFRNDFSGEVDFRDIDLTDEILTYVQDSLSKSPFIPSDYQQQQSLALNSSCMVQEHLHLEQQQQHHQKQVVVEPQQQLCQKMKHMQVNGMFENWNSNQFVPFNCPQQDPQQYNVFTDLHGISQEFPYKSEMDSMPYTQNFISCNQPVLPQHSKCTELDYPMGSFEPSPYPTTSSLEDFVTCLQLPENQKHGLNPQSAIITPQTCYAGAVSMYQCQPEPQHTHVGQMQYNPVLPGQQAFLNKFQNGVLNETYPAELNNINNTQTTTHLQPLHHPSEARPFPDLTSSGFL
# Estrogen receptor (Homo sapiens), sequence (P03372 whole entry, looked up): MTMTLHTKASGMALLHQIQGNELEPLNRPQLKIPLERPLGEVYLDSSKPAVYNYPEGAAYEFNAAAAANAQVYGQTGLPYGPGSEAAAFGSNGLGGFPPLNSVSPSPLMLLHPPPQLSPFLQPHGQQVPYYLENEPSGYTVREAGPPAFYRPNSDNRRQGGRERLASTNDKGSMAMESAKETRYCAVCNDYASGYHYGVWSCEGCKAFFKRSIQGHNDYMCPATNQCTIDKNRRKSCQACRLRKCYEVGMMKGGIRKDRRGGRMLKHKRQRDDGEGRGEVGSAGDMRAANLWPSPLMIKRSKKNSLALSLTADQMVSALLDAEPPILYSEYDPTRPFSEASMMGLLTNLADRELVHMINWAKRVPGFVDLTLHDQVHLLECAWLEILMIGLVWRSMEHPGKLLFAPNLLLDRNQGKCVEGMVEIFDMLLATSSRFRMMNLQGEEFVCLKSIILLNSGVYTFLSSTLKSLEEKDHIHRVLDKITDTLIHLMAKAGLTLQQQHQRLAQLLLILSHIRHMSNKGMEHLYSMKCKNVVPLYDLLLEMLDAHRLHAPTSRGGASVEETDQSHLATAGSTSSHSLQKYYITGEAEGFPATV
Compound,Potency [1],Potency [2],outcome [3],Potency [4],Potency [5],Potency [6],Potency [7],Potency [8],Potency [9],Potency [10],Potency [11],Potency [12],Potency [13],Potency [14],Potency [15],Potency [16],Potency [17],Potency [18],Potency [19],Potency [20]
C=C(C)C(=O)OCCOCCOC(=O)C(=C)C,inactive,inactive,inactive,inactive,inactive,inactive,inactive,inactive,inactive,inactive,inactive,inactive,inactive,inactive,inactive,inactive,inactive,,,
CCCCCCCCCCC(=O)O,inactive,inactive,inactive,inactive,inactive,inactive,inactive,inactive,inactive,inactive,inactive,inactive,,,inactive,inactive,inactive,inactive,,
C[C@@H](O)[C@H]1C(=O)N2C(C(=O)O)=C([C@H]3CCCO3)S[C@H]12,inactive,inactive,inactive,inactive,inactive,inactive,inactive,inactive,inactive,inactive,,inactive,inactive,inactive,inactive,inactive,,inactive,inactive,
CCOC(=O)c1ccccc1C(=C1C=C(Br)C(=O)C(Br)=C1)c1cc(Br)c(O)c(Br)c1,45.7 µM (active),18.2 µM (active),inactive,,,inactive,,inactive,inactive,inactive,inactive,inactive,,,inactive,,,,5.8 µM [inconclusive] (active),
CCC=CC#N,inactive,inactive,inactive,inactive,inactive,inactive,inactive,inactive,inactive,inactive,,inactive,inactive,inactive,inactive,inactive,,,inactive,inactive
CCCCCCCCCI,inactive,inactive,inactive,inactive,,,inactive,inactive,inactive,inactive,inactive,inactive,inactive,inactive,inactive,inactive,inactive,inactive,inactive,inactive
CCOC(=O)c1ccc(OCCN2C[C@H](O)[C@@H](O)[C@H](O)[C@H]2CO)cc1,inactive,inactive,inactive,,inactive,inactive,inactive,inactive,inactive,inactive,inactive,inactive,inactive,,inactive,inactive,,inactive,inactive,inactive
Cc1ccccc1N=C(N)Nc1ccccc1C,inactive,inactive,inactive,inactive,inactive,inactive,inactive,,inactive,inactive,inactive,inactive,inactive,inactive,inactive,inactive,,inactive,inactive,inactive
CCC1(CO)COCOC1,inactive,inactive,inactive,,inactive,inactive,inactive,inactive,inactive,inactive,inactive,inactive,,inactive,inactive,inactive,,,inactive,
O=C1NC(=O)c2cc([N+](=O)[O-])ccc21,inactive,inactive,inactive,inactive,inactive,inactive,inactive,inactive,inactive,,inactive,inactive,inactive,inactive,inactive,inactive,inactive,,inactive,
COc1cc(N)c(Cl)cc1C(=O)NC1CCN(CCCOc2ccc(F)cc2)CC1OC (centres undefined),11.4 µM (active),11.4 µM (active),inactive,inactive,inactive,,inactive,,inactive,inactive,inactive,inactive,inactive,inactive,inactive,inactive,inactive,inactive,inactive,inactive
CCOC(=O)C1=C(C)NC(C)=C(C(=O)OC)C1c1cccc(Cl)c1Cl (centres undefined),18.8 µM (active),18.8 µM (active),inactive,inactive,10.7 µM [activator] (active),inactive,inactive,inactive,inactive,inactive,1.88 µM (active),inactive,,inactive,,inactive,,inactive,,
CCCCCC[C@@H](O)C/C=C\CCCCCCCC(=O)OCC(O)CO (some centres undefined),inactive,inactive,inactive,inactive,inactive,inactive,inactive,inactive,inactive,inactive,inactive,inactive,inactive,inactive,inactive,inactive,,inactive,,inactive
CC1(C)S[C@@H]2[C@H](NC(=O)C(c3ccccc3)S(=O)(=O)O)C(=O)N2[C@H]1C(=O)O (some centres undefined),inactive,inactive,inactive,inactive,inactive,inactive,inactive,,inactive,inactive,inactive,inactive,inactive,,inactive,inactive,inactive,inactive,inactive,
CN1C(=O)N(c2ccccc2Br)Cc2cnc(Nc3ccc4c(c3)OCC(CO)O4)nc21 (centres undefined),54.5 µM (active),27.3 µM (active),inactive,,,,,,,,,,,49 µM (active),,inactive,,,2.75 µM [cytotoxic] (active),
c1ccc(C[n+]2cccc3ccccc32)cc1,inactive,inactive,inactive,inactive,inactive,,61.1 µM (active),,inactive,inactive,,inactive,inactive,,inactive,inactive,inactive,inactive,49 µM [inconclusive] (active),
C=C1CCC2CC1C2(C)C (centres undefined),inactive,inactive,inactive,inactive,inactive,inactive,inactive,inactive,inactive,inactive,,inactive,inactive,inactive,inactive,inactive,inactive,,inactive,inactive
CC=C(Cl)Cl,inactive,inactive,inactive,inactive,,inactive,inactive,inactive,inactive,inactive,inactive,inactive,inactive,,inactive,inactive,inactive,inactive,inactive,inactive
c1cc(N(CC2CO2)CC2CO2)ccc1Cc1ccc(N(CC2CO2)CC2CO2)cc1 (centres undefined),13.7 µM (active),8.63 µM (active),inactive,inactive,,,,,30.6 µM (active),27.3 µM (active),,54.5 µM (active),,,,inactive,,,,
CO/N=C(/C(=O)N[C@@H]1C(=O)N2C(C(=O)O)=C(COC(N)=O)CS[C@H]12)c1ccco1,inactive,inactive,inactive,inactive,,,,inactive,inactive,inactive,inactive,inactive,inactive,inactive,inactive,inactive,,,,
CCOC(=O)c1ccc(C#Cc2ccc3c(c2)C(C)(C)CCS3)nc1,inactive,inactive,inactive,inactive,,,,inactive,,inactive,inactive,inactive,,inactive,inactive,inactive,,,,26.6 µM (active)
CC1(C)[C@@H](OC(=O)CCC(=O)O)CC[C@]2(C)[C@H]3C(=O)C=C4[C@@H]5C[C@@](C)(C(=O)O)CC[C@]5(C)CC[C@@]4(C)[C@]3(C)CC[C@@H]12,inactive,inactive,inactive,inactive,,,,inactive,inactive,inactive,inactive,inactive,inactive,,inactive,,,,,26.6 µM (active)
O=C(Nc1cccc2c(=O)cc(-c3nn[nH]n3)oc12)c1ccc(OCCCCc2ccccc2)cc1,inactive,inactive,inactive,inactive,,,,inactive,inactive,inactive,inactive,inactive,inactive,inactive,29.8 µM (active),inactive,inactive,,,
CC1=Nc2ccc3ccccc3c2C1(C)C,inactive,inactive,inactive,inactive,inactive,,inactive,inactive,inactive,inactive,inactive,54.5 µM (active),inactive,inactive,inactive,inactive,,inactive,,
Clc1cc(Cl)nc(Cl)n1,inactive,inactive,inactive,inactive,,,,inactive,inactive,inactive,inactive,inactive,,49.6 µM (active),,inactive,inactive,,,
CC1CC(C)C(=O)C1=O (centres undefined),inactive,inactive,inactive,inactive,,,,inactive,inactive,inactive,inactive,inactive,inactive,inactive,inactive,inactive,inactive,inactive,,inactive
CC(=O)Oc1ccc([N+](=O)[O-])cc1CCl,30.6 µM (active),inactive,inactive,inactive,inactive,inactive,,61.1 µM (active),inactive,27.3 µM (active),inactive,,inactive,,,inactive,inactive,,,
CC(=O)Nc1ccc(C)cc1C,inactive,inactive,inactive,inactive,,,,inactive,inactive,inactive,inactive,inactive,inactive,,inactive,inactive,inactive,inactive,,inactive

# Reference: PubChem BioAssay (Tox21)
